Data: PubChem BioAssay (EPA / NIEHS)
Values joined by “and” are separate entries in the source; they are usually repeats but may differ in a detail not shown here. Identical values can stand only once. A structure can be active in one record and inactive in another. Active and inactive are the calls of the source. Rule for the calls: active = hit-call score of the fitted dose curve at least 0.9, where 1 is the maximum; inactive = score below 0.9.

Key:
CD69, CD69 (gene 969) = assay: BSK_IMphg_CD69: BioMAP Diversity Plus: IMphg Assay for CD69 Biomarker Activity (AID 2284257); conditions: primary human endothelial cells with macrophages
Description: BSK_IMphg is a cell-based, multiplexed-readout assay that uses venular endothelial cells and macrophages, a human vascular primary cell, with measurements taken at 24 hours after chemical dosing in a microplate: 96-well plate.BSK_IMphg_CD69 is an assay component measured in the BSK_IMphg assay. It measures CD69 antibody related to regulation of gene expression using ELISA technology.Data from the assay component BSK_IMphg_CD69 was analyzed at the endpoint, BSK_IMphg_CD69, in the positive analysis fitting direction relative to DMSO as the negative control and baseline of activity. Using a type of binding reporter, gain or loss-of-signal activity can be used to understand protein changes. To generalize the intended target to other relatable targets, this assay endpoint is annotated to the 'cytokine' intended target family, where the subfamily is 'inflammatory factor'.
The levels of cell surface (or secreted, indicated by the prefix "s") biomarker endpoints were measured by ELISA. Overt cytotoxicity to cells in confluent adherent cultures (all systems other than the BT system) was assessed by measuring total protein levels using sulforhodamine B (SRB) staining in parallel cultures at the time of biomarker measurements, indicated as SRB endpoints. For proliferation assays for adherent cell types, individual cell types are cultured at sub-confluence and relative cell numbers quantified by SRB staining at time points optimized for each system (48 h: 3C and CASM3C systems; 72 h: BT and HDF3CGF systems; 96 h: SAg system). SRB was performed by staining cells with 0.1% SRB after fixation with 10% TCA and reading wells at 560 nm.Viability and proliferation of PBMC (T cells) was quantified by Alamar Blue reduction for the SAg and BT systems. […] Then, Alamar Blue (20 uL/well) (Invitrogen, Cat DAL1100) was added for 6 h, and the plates were read with a fluorescence microplate reader at 546/580 nm (excitation/emission). […] Plates were read after 6 h.

[1] = read-out: Eotaxin 3, CCL26 (gene 10344); assay: BSK_BF4T_Eotaxin3: BioMAP Diversity Plus: BF4T Assay for Eotaxin 3 Biomarker Activity (AID 2284258); conditions: primary human bronchial epithelial cells with fibroblasts
Method in brief: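 ELISA measurement of Eotaxin-3 after 24 h chemical exposure in a bronchial epithelial/dermal fibroblast co-culture, with DMSO as baseline. Parallel SRB staining (0.1% SRB after 10% TCA fixation, 560 nm) flagged overt cytotoxicity.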

[2] = read-out: Monocyte Chemoattractant Protein-1 (MCP1), CCL2 (gene 6347); assay: BSK_BF4T_MCP1: BioMAP Diversity Plus: BF4T Assay for Monocyte Chemoattractant Protein-1 (MCP1) Biomarker Activity (AID 2284259); conditions: primary human bronchial epithelial cells with fibroblasts
Method in brief: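 MCP-1 ELISA readout taken 24 h after dosing in the BF4T system (bronchial epithelial cells plus dermal fibroblasts). Parallel SRB total-protein staining flagged cytotoxicity; DMSO served as baseline, positive fitting direction.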

[3] = read-out: Intercellular Adhesion Molecule 1 (ICAM1), ICAM1 (gene 3383); assay: BSK_BF4T_ICAM1: BioMAP Diversity Plus: BF4T Assay for Intercellular Adhesion Molecule 1 (ICAM1) Biomarker Activity (AID 2284260); conditions: primary human bronchial epithelial cells with fibroblasts
Method in brief: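 ICAM-1 levels measured by ELISA after 24 h chemical treatment of bronchial epithelial cell/dermal fibroblast co-cultures, read against DMSO baseline. Overt cytotoxicity checked in parallel cultures by sulforhodamine B staining.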

[4] = read-out: Interleukin-8 (IL8), CXCL8 (gene 3576); assay: BSK_MyoF_IL8: BioMAP Diversity Plus: MyoF Assay for Interleukin-8 (IL8) Biomarker Activity (AID 2284261); conditions: primary human lung fibroblasts
Method in brief: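 DMSO-normalised, upward-fitted IL-8 ELISA signal; human lung fibroblasts, 24 h chemical treatment.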

CD90, THY1 (gene 7070) = assay: BSK_BF4T_CD90: BioMAP Diversity Plus: BF4T Assay for CD90 Biomarker Activity (AID 2284262); conditions: primary human bronchial epithelial cells with fibroblasts
Method in brief: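 CD90 levels by ELISA after 24 h treatment of human bronchial epithelial cell/dermal fibroblast cultures, analysed versus DMSO. Overt cytotoxicity checked in parallel cultures by sulforhodamine B staining.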

[5] = read-out: Interleukin-8 (IL8), CXCL8 (gene 3576); assay: BSK_BF4T_IL8: BioMAP Diversity Plus: BF4T Assay for Interleukin-8 (IL8) Biomarker Activity (AID 2284263); conditions: primary human bronchial epithelial cells with fibroblasts
Method in brief: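 Human bronchial epithelial cells with dermal fibroblasts co-culture; IL-8 measured by ELISA 24 hours after dosing, fitted vs DMSO. Cytotoxicity tracked in parallel cultures by SRB total-protein staining.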

[6] = read-out: Interleukin-1 alpha (IL1a), IL1A (gene 3552); assay: BSK_BF4T_IL1a: BioMAP Diversity Plus: BF4T Assay for Interleukin-1 alpha (IL1a) Biomarker Activity (AID 2284264); conditions: primary human bronchial epithelial cells with fibroblasts
Method in brief: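 ELISA read-out of IL-1α from bronchial epithelial cell/dermal fibroblast co-cultures 24 h after compound addition. Increases scored against DMSO negative control. Cytotoxicity monitored by sulforhodamine B staining of parallel cultures.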

Decorin, DCN (gene 1634) = assay: BSK_MyoF_Decorin: BioMAP Diversity Plus: MyoF Assay for Decorin Biomarker Activity (AID 2284265); conditions: primary human lung fibroblasts
Method in brief: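 In this multiplexed fibroblast system, secreted or surface decorin is detected by ELISA one day after dosing, with increases scored against the DMSO vehicle.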

KRT18 (gene 3875) = assay: BSK_BF4T_Keratin818: BioMAP Diversity Plus: BF4T Assay for Keratin 818 Biomarker Activity (AID 2284266); conditions: primary human bronchial epithelial cells with fibroblasts
Description: BSK_BF4T is a cell-based, multiplexed-readout assay that uses bronchial epithelial cells and dermal fibroblasts, a human vascular primary cell, with measurements taken at 24 hours after chemical dosing in a microplate: 96-well plate.BSK_BF4T_Keratin818 is an assay component measured in the BSK_BF4T assay. It measures Keratin 8/18 antibody related to regulation of gene expression using ELISA technology.Data from the assay component BSK_BF4T_Keratin818 was analyzed at the endpoint, BSK_BF4T_Keratin818, in the positive analysis fitting direction relative to DMSO as the negative control and baseline of activity. […]
The levels of cell surface (or secreted, indicated by the prefix "s") biomarker endpoints were measured by ELISA. Overt cytotoxicity to cells in confluent adherent cultures (all systems other than the BT system) was assessed by measuring total protein levels using sulforhodamine B (SRB) staining in parallel cultures at the time of biomarker measurements, indicated as SRB endpoints. For proliferation assays for adherent cell types, individual cell types are cultured at sub-confluence and relative cell numbers quantified by SRB staining at time points optimized for each system (48 h: 3C and CASM3C systems; 72 h: BT and HDF3CGF systems; 96 h: SAg system). […] Plates were read after 6 h.

| Compound | outcome (CD69, CD69 (gene 969)) | outcome [1] | AC50 [2] | outcome [2] | outcome [3] | outcome [4] | outcome (CD90, THY1 (gene 7070)) | outcome [5] | outcome [6] | outcome (Decorin, DCN (gene 1634)) | outcome (KRT18 (gene 3875)) | AC50 (CD69, CD69 (gene 969)) | AC50 [1] |
| --- | --- | --- | --- | --- | --- | --- | --- | --- | --- | --- | --- | --- | --- |
| O=C(O)C(F)(F)C(F)(F)C(F)(F)C(F)(F)C(F)(F)C(F)(F)C(F)(F)F | inactive | inactive | 50.1 µM (active) | inactive | inactive | inactive | inactive | inactive | inactive | inactive | inactive |  |  |
| ClC1C(Cl)C(Cl)C(Cl)C(Cl)C1Cl (stereo unspecified) |  |  |  |  |  | inactive |  |  |  | inactive |  |  |  |
| O=S(=O)(O)C(F)(F)C(F)(F)C(F)(F)C(F)(F)C(F)(F)C(F)(F)C(F)(F)C(F)(F)F | inactive | inactive | 44.6 µM (active) | inactive | inactive | inactive | inactive | inactive | inactive | inactive | inactive | 30 µM (active) | 17.2 µM (active) and 1.82 µM (active) |
